This is an account of results in PubChem BioAssay.

Active and inactive are the calls of the source. Unless noted, the rule behind the calls is not given here.

A short description of test [1]: resazurin metabolic signal in HepG2 cells – cell-based, resazurin fluorescence, 24 h, PK04 Diversity Set, profiling panel (AID 1172). The note with it: HepG2 viability, higher = more signal.
Test [2] is described as follows: budding yeast growth changes without added modifier – OD600, strain BY4716, 24 h, basal condition, primary screen (AID 1173). The note with it: S. cerevisiae BY4716 growth, OD600, 24 h; higher = more signal, called active from +8 up or from −8 down.
Test [3] can be described thus: viability profiling in MM1S myeloma cells – cell-based, resazurin fluorescence, basal, 24 h, PK04 Diversity Set, profiling panel (AID 1174).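 Note: MM1S multiple myeloma cell line.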 Particulars: higher = more signal, called active from +8 up or from −8 down. For orientation: Resazurin is reduced to fluorescent resorufin, in cell work by metabolically active cells.
Test [4] deals with Dihydroorotate dehydrogenase (quinone), mitochondrial (Plasmodium falciparum (isolate 3D7)) (UniProt Q08210). Nature of the test: inhibition of P. falciparum DHODH – biochemical, C-terminal His tag, absorbance 600 nm, primary screen (AID 1175).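 Note: recombinant parasite enzyme with a five histidine tag at its C terminus.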 The note with it: PfDHODH enzyme, DCIP absorbance 600 nm; higher = more signal, called active from +8 up or from −8 down.
Sequence of Dihydroorotate dehydrogenase (quinone), mitochondrial (Plasmodium falciparum (isolate 3D7)) (Q08210 whole entry, looked up): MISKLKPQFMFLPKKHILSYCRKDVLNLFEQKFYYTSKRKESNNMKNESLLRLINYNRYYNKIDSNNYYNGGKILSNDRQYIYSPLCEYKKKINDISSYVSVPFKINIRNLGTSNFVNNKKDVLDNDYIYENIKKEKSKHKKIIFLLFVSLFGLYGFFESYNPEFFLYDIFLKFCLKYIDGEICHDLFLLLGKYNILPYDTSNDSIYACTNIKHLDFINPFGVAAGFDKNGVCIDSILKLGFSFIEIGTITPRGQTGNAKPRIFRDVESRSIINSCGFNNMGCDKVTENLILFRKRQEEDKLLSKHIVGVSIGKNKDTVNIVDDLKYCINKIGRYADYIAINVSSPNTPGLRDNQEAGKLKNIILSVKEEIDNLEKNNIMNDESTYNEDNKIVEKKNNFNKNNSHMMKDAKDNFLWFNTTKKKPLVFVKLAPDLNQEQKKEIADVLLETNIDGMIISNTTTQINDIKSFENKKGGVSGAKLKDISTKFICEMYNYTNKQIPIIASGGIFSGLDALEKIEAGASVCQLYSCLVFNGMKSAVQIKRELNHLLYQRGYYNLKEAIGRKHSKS
A short description of test [5]: inhibition of PAO1 biofilm formation – strain PAO1, LB-PBS medium, absorbance 600 nm, primary screen (AID 1176). Particulars: P. aeruginosa PAO1 growth/biofilm, A600, 12 h; higher = more signal.
The nature of test [6]: growth modulation of vineyard yeast isolate – strain RM11-1a, OD600, basal, 24 h, primary screen (AID 1177).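 Note: cultures grown under basal conditions with no added stressor.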 The note with it: S. cerevisiae RM11-1a growth, OD600, 24 h; higher = more signal, called active from +8 up or from −8 down.
The nature of test [7]: growth of efflux-deficient E. coli DRC39 – strain DRC39, OD650, 24 h, E. coli filamentation inducers, primary screen (AID 1178).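 Note: growth measured as culture turbidity by optical density at 650 nm.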 The note with it: E. coli DRC39 acrAB, higher = more signal, called active from +8 up or from −8 down.
The nature of test [8]: growth of efflux-deficient E. coli DRC39 – strain DRC39, OD650, 48 h, E. coli filamentation inducers, primary screen (AID 1179).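 Note: screen aims at cell division blockers that make cells filament.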 The note with it: E. coli DRC39 delta-acrAB growth, higher = more signal, called active from +8 up or from −8 down.
Test [9] in a line: viability profiling in RPMI8226 myeloma cells – cell-based, resazurin fluorescence, basal, 24 h, PK04 Diversity Set, profiling panel (AID 1180).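 Note: RPMI8826 multiple myeloma cell line at 5000 cells per well.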 The note with it: higher = more signal.
For test [10], the target named is E3 ubiquitin-protein ligase XIAP (Homo sapiens) (UniProt P98170). In words: small molecules binding XIAP protein – biophysical, small-molecule microarray, fluorescence 635 nm, primary screen (AID 1181).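 Note: score merges 667 nm emission and signal to noise over triplicate slides.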 The note with it: higher = more signal.
Sequence of E3 ubiquitin-protein ligase XIAP (Homo sapiens) (P98170 whole entry, looked up, the tested form may be a part): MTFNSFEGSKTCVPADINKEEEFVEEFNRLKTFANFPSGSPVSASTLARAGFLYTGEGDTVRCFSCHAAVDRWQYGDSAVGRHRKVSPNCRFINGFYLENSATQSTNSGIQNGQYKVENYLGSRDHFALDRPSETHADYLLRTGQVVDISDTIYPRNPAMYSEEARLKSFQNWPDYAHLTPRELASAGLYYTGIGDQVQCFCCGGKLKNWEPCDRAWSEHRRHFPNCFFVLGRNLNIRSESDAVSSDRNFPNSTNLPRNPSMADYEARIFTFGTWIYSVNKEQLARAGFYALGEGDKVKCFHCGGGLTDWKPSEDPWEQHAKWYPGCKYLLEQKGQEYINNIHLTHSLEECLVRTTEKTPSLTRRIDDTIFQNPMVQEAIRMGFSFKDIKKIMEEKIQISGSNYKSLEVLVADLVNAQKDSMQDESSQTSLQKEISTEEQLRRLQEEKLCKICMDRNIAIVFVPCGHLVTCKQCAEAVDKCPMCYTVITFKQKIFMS
Test [11] relates to XIP peptide (Xip251-270) binding. In words: XIP fragment 251-270 binding compounds – biochemical, small-molecule microarray, fluorescence 635/667 nm, 0.1 µg/mL protein, primary screen (AID 1182). Particulars: fluorescent protein binding, 635 nm, higher = more signal, called active from +8 up or from −8 down.
A further test relates to XIP peptide (Xip251-270). In words: compounds binding XIP fragment 251-270 – biochemical, small-molecule microarray, fluorescence 635/667 nm, 0.5 µg/mL protein, primary screen (AID 1183). Particulars: fluorescence 635 nm, higher = more signal.
Test [12] in a line: blood-stage malaria parasite viability loss – strain 3D7, DAPI fluorescence, 100 nL, primary screen (AID 1184).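 Note: parasites grown inside human red blood cells in medium with human serum.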 The note with it: P. falciparum 3D7 growth, 3 d, higher = more signal.
Test [13] concerns the target Homeobox protein Hox-A13 (Mus musculus) (UniProt Q62424). Nature of the test: disruptors of Hoxa13 oligonucleotide interaction – biochemical, fluorescence polarization, labeled oligonucleotide, primary screen (AID 1185). Particulars: Hoxa13:DNA binding, 15 min, higher = more signal, called active from +8 up or from −8 down.
Test [14] can be described thus: blockers of DNA damage checkpoint Chk1 activation – imaging, HeLa, hydroxyurea, phospho-Chk1 antibody, percent positive cells, primary screen (AID 1186). The note with it: hydroxyurea-induced phospho-Chk1 immunofluorescence imaging, higher = more signal.
Test [15] can be described thus: blockers of DNA damage checkpoint Chk1 activation – imaging, HeLa, hydroxyurea, phospho-Chk1 nuclear intensity, primary screen (AID 1187). Particulars: hydroxyurea-induced phospho-Chk1 immunofluorescence imaging, higher = more signal.

Sequence of Homeobox protein Hox-A13 (Mus musculus) (Q62424 whole entry, looked up): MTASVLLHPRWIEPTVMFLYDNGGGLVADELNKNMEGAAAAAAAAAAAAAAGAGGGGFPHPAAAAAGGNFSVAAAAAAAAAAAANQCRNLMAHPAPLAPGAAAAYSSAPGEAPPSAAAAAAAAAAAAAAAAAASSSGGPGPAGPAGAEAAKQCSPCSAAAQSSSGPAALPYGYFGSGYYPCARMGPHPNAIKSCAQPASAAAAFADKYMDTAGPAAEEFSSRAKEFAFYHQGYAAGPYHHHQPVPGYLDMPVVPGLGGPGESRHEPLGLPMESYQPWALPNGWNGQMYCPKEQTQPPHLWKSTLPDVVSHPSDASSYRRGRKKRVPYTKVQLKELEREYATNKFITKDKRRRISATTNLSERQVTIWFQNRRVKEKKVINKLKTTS

For the compound `CCCc1cc2c(n1CCc1ccc(Cl)cc1)C(C)C1CN(C(=O)c3ccccc3)C(C)(C(=O)OC)C21` (centres undefined), the z-score in test [1] is -1.19; in test [2] it was 0.736 (inactive); in test [3] it was -2.85 (inactive); in test [5], 0.659 (inactive); in test [6] it was 1.09 (inactive); in test [7] it was -1.34 (inactive). In addition, the z-score was -1.33 (inactive) in [8]; -1.98 in test [9]; -1.18 in test [12]; -5.05 (inactive) in [13]; 0.853 (inactive) in test [14]; 0.692 (inactive) in test [15]. For the same compound, the composite z-score in test [4] was -0.823 (inactive); in test [10], 0.527; in test [11], -0.573 (inactive); in the test on XIP peptide (Xip251-270), 0.201.

As to `CCCCCCc1nc(-c2ccc(-c3ccc(Cl)c(Cl)c3)o2)cc2c1[Si](C(C)C)(C(C)C)OC2`, the z-score in [1] was 0.373; in test [2], -7.31 (inactive); in [3], -0.273 (inactive); in test [5] it was -0.558 (inactive); in test [6] it was -0.878 (inactive); in test [7], 0.522 (inactive). The z-score is 0.395 (inactive) in test [8]; -0.151 in test [9]; -2.22 in [12]; -3.51 (inactive) in test [13]; -0.6 (inactive) in test [14]; -0.222 (inactive) in [15]. Besides, the composite z-score in test [4] is -1.97 (inactive); in test [10], -0.0233; in [11], 0.108 (inactive); with XIP peptide (Xip251-270) it was -0.0619.

Take `O=C(NC1CC1)[C@@H]1c2ccccc2C(=O)N(Cc2ccc(OC(F)(F)F)cc2)[C@H]1c1ccc(CO)cc1`: the z-score is 1.26 in [1]; -0.327 (inactive) in test [2]; 1.23 (inactive) in test [3]; -0.233 (inactive) in test [5]; -0.544 (inactive) in test [6]; 0.392 (inactive) in test [7]. In addition, the z-score was 1.11 (inactive) in [8]; 0.718 in [9]; 0.599 in test [12]; -3.51 (inactive) in [13]; -0.453 (inactive) in test [14]; -0.577 (inactive) in [15]. In addition, the composite z-score in test [4] was 0.347 (inactive); in test [10], -0.239; in test [11] it was 2.46 (inactive); in the test on XIP peptide (Xip251-270), 0.0303.

Take `COCCOC(=O)N1C(=O)[C@@]2(c3cc(C#CCC(C(=O)OC)C(=O)OC)ccc31)[C@H](c1ccc(O)cc1)N1[C@H](c3ccccc3)[C@H](c3ccccc3)OC(=O)[C@H]1[C@@H]2C(=O)Nc1nc2ccccc2s1`: the z-score in test [1] is 0.623; in test [2], -0.146 (inactive); in test [3] it was -1.05 (inactive); in test [5], 0.321 (inactive); in test [6], 0.559 (inactive); in test [7] it was -0.709 (inactive). For the same compound, the z-score in [8] was -0.961 (inactive); in test [9], -0.157; in [12] it was -1.43; in test [13] it was -2.2 (inactive); in [14] it was 0.03 (inactive); in test [15], 0.0087 (inactive). Also, the composite z-score in test [4] was -1 (inactive); in test [10], -0.138; in [11], 1.49 (inactive); in the test on XIP peptide (Xip251-270), 0.853.

For `C[N+](C)(C)CCCCNC(=O)[C@H]1C[C@H]2C(=O)N[C@@H](Cc3ccccc3)C(=O)N2[C@H]1c1cccc(OCCO)c1`, the z-score in [1] is -3.26; in test [2] it was 1.07 (inactive); in [3] it was -0.476 (inactive); in test [5], 0.544 (inactive); in test [6], 0.103 (inactive); in test [7], 0.548 (inactive). Also, the z-score is 0.779 (inactive) in test [8]; -0.863 in test [9]; -0.352 in test [12]; -3.44 (inactive) in test [13]; 0.88 (inactive) in test [14]; 0.461 (inactive) in test [15]. Besides, the composite z-score was -30.8 (active) in test [4], 0.459 in [10], 0.875 (inactive) in test [11] and 0.696 in the test on XIP peptide (Xip251-270).

For `C#CCN1[C@@H](Cc2ccccc2)C(=O)O[C@H](Cc2ccccc2)[C@@H]1/C=C/C1CC1`, the z-score in test [1] was 0.642; in [2], -0.236 (inactive); in test [3] it was 1.56 (inactive); in test [5], -0.565 (inactive); in [6], 0.0761 (inactive); in test [7], 1.37 (inactive). Further, the z-score is 1.06 (inactive) in test [8]; 1.62 in test [9]; -1.18 in [12]; -0.571 (inactive) in test [13]; -0.352 (inactive) in [14]; -0.267 (inactive) in test [15]. Further, the composite z-score in test [4] was 0.0255 (inactive); in test [10] it was -0.208; in [11], -0.157 (inactive); in the test with XIP peptide (Xip251-270) it was 0.5.

Turning to `CC(C)C(=C=CC[C@H](O)c1ccccc1OCCO)C[C@H](O)COCc1ccccc1`, the z-score in test [1] is -0.0813; in [2] it was -1.07 (inactive); in test [3], -0.271 (inactive); in test [5] it was 0.731 (inactive); in test [6] it was -0.154 (inactive); in [7], -0.145 (inactive). Besides, the z-score was -0.306 (inactive) in [8]; -0.921 in [9]; -1.78 in test [12]; -4.94 (inactive) in [13]; 0.233 (inactive) in test [14]; -0.371 (inactive) in [15]. Moreover, the composite z-score in [4] is -2.12 (inactive); in test [10], 0.17; in [11], -0.182 (inactive); in the test on XIP peptide (Xip251-270), 0.619.

In the case of `Cc1ccc(C(C)CC(O)C2C=CC3C(=O)N(C)C(=O)C3N2Nc2ccccc2)o1` (centres undefined), the z-score in test [1] is -0.243; in test [2] it was 0.372 (inactive); in test [3], -0.855 (inactive); in test [5], 0.695 (inactive); in test [6] it was 0.051 (inactive); in test [7], -1 (inactive). Also, the z-score is -0.466 (inactive) in test [8]; -0.874 in test [9]; 0.385 in test [12]; -4.68 (inactive) in [13]; 0.163 (inactive) in [14]; -0.0486 (inactive) in [15]. Further, the composite z-score in test [4] was 0.164 (inactive); in test [10], 0.198; in test [11], 0.476 (inactive); with XIP peptide (Xip251-270), 0.383.

For the compound `COCCOC(=O)N1C(=O)[C@@]2(c3cc(C#CCC(C(=O)OC)C(=O)OC)ccc31)[C@H](C(=O)Nc1nc3ccccc3s1)[C@H]1C(=O)O[C@H](c3ccccc3)[C@H](c3ccccc3)N1[C@@H]2c1ccc(OCCO)cc1`, the z-score in [1] was 0.318; in test [2], 1.18 (inactive); in [3] it was 0.961 (inactive); in [5] it was 2.54 (inactive); in test [6], 2.25 (inactive); in [7], -0.0125 (inactive). The z-score in test [8] is 0.972 (inactive); in test [9], -0.177; in test [12], -1.85; in [13] it was 1.46 (inactive); in test [14], -0.0393 (inactive); in test [15] it was 0.611 (inactive). Further, the composite z-score was -0.859 (inactive) in test [4], 0.214 in [10], 1.7 (inactive) in test [11] and 0.768 in the test on XIP peptide (Xip251-270).
